# “And” between values parts separate entries of the source, which are not always exact repeats. Equal entries are not always repeated. About 83,000 compounds went through this panel and 20% of them were active in at least one assay; those are over-represented in the sample as a whole.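 Interpretation: 100, growth as untreated; towards 0, rising growth inhibition; 0, no net growth; 0 to -100, cell death. Compounds scoring below 10 were considered active.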 A number with no mark means an inactive call. The source made the active and inactive calls.
# Tested on: SR leukemia
# Experiment: NCI-60 one-dose screen, 48 h (100 = growth as untreated, 0 = no growth, -100 = all killed)
# Settings: 0.005 µM
# Method: Growth inhibition of the SR human tumor cell line is measured as a screen for anti-cancer activity. Cells are grown in 96 well plates and exposed to the test compound for 48 hours. Compounds are tested at a single concentration, which is 10^-5 M for most compounds. The reported endpoint is percent growth (GI% or GIPRCNT), where numbers from 0 - 100% represent growth inhibition, and numbers from -100% - 0 represent cell death. For example, a value of 40 represents 60% growth inhibition. A value of 0 means no net growth occurred over the course of the experiment. A value of -40 indicates 40% of cells at the beginning of the experiment died by the end of the experiment. A value of -100 means all cells are dead at the end of the experiment.
# NCI-60 Human Tumor Cell Lines Screen was performed using the standard one-dose NCI protocol, which is described in more detail at https://dtp.cancer.gov/discovery_development/nci-60/default.htm.
# Compounds with GIPRCNT values below 10 were considered active. Activity score was based on GIPRCNT using the following formula: […]
# Score is 0 for GIPRCNT values of 100 or above, 50 for GIPRCNT values of 0, and 100 for GIPRCNT values of -100.
row,Compound,growth [%]
1,CN(C)CCNc1ncc(F)c(-c2cnc3cc(-c4cnn(C)c4)ccn23)n1,99.9

# Same assay, conditions: 10 µM unless noted
row,Compound,growth
1,Nn1c(-c2ccc(Cl)cc2)nc2c(-c3ccc(Cl)cc3)nc3ccc(Cl)cc3c2c1=O,-62.1% (active)
2,O=c1cc(N/N=C/c2ccc(F)cc2)c2cc(Cl)ccc2[nH]1,4.1% (active)
3,COc1cc2ncnc(Nc3ccc(F)c(Cl)c3)c2cc1OCC(=O)N1CCCCC1,74.6%
4,COc1ccc(C2Nc3nc(SC)nc(N)c3N=C3c4ccccc4CCC32)cc1 (stereo not given),66%
5,CCCc1cc(C(N)=S)ccn1,104%
6,COc1cc(/C=N/NC(=O)CCN2c3ccccc3Sc3ccccc32)cc(OC)c1OC,72%
7,CN(Cc1ccccc1)c1nc(Cl)c(C2CC(c3ccc4c(c3)OCO4)=NN2c2cc(Cl)cc(Cl)c2)s1 (stereo not given),98.6%
8,Clc1ccc2c(c1)N(c1ncnc3ccc(-c4cnc5[nH]ccc5c4)cc13)CC2,1.86% (active)
9,N#C/C(=C\c1ccccc1Cl)c1cc2ccccc2[nH]1,60%
10,C/C=C(/C)C(=O)O[C@@H]1CC(C)(C)CC2C34OC(=O)[C@@]21CC[C@@]3(C)[C@]1(C)CCC2C(C)(C)C(=O)CC[C@]2(C)C1C[C@@H]4Cl (stereo not given in full),108%
11,Nc1nc2c(s1)CCc1cn(S(=O)(=O)c3ccccc3)cc1-2,75.2% and 92.8%
12,CN1C(=O)/C(=C/c2ccc(C(=O)Nc3ncc(Cc4ccccc4Cl)s3)cc2)SC1=S,35.7%
13,CC(=O)N1N=C(c2ccc(F)cc2)CC1c1sc(N(C)Cc2ccccc2)nc1Cl (stereo not given),94.6%
14,O=C(NNC(=S)Nc1ccccc1)c1ccncc1,99.2%
15,O=C1OCC2=C1C(c1cccc(C(F)(F)F)c1)c1cc3c(cc1N2CCO)CCC3 (stereo not given),11.1%
16,COc1ccc(/C=C2/C(=O)N=C3N2NC(c2ccccc2)=CN3c2ccccc2)cc1,106%
17,COC(=O)[C@H]1Cc2c([nH]c3ccccc23)[C@@H](c2cccs2)N1,108%
18,COc1cc(C(=O)c2ccccc2C(=O)O)c(OC)c2c1CCCC2,67.3% and 94.9%
19,CN1CCN(CCNC(=O)c2cccc(CN3c4cccc5c4C(=Cc4cccnc43)N(C)C5=O)c2)CC1,33.5%

row,Compound,growth
1,C=CCN1C=CC(=O)[C@H](O[Si](C)(C)C(C)(C)C)[C@@H]1/C=C/c1ccccc1,-25.6% [100 µM] (active)
2,CCOc1nc(-c2ccccc2)cc2c(O)c(C(=O)N/N=C/c3ccc(N(C)C)cc3)[nH]c(=O)c12,101%
3,O=C(NNc1ccccc1)c1ccccc1,104%
4,COc1ccc(Oc2nc(Nc3ccc(N4CCOCC4)cc3)ncc2NC(=O)c2cc(OC)cc(OC)c2)cc1,34.7%
5,COc1ccc2c(c1)oc1c(C)c3c(c(C)c12)C(=O)N(Nc1ccccc1)C3=O,104%
6,O=C(CCCOc1ccc(Br)cc1)Nc1ncc(Cc2ccc(F)cc2)s1,22.6%
7,C/C(=C(\c1ccc(OCCN2CCOCC2)cc1)c1ccc(OC(=O)C2CCCCC2)cc1)c1ccc(Cl)cc1,94.2%
8,CC/C=C\C/C=C\C[C@H](O)C/C=C1/C(=O)C=C[C@@H]1C/C=C\CCCC(=O)OC,0.0807% (active)
9,OB(O)c1ccsc1-c1nc2ccc3[nH]ncc3c2c2c1CCCC2,14.1%
10,CC(C)(C)CC(N)=O,102%
11,Nc1ccc(-c2nc3ccc4[nH]ncc4c3c3c2CCCC3)cc1F,10.8%
12,FC(F)(F)Sc1ccc(/C=C/c2cc(/C=C/c3ccc(SC(F)(F)F)cc3)n(-c3ccccc3)n2)cc1,91.4%
13,CC[C@H](C)[C@H](NC(=O)[C@@H](N)CCC(N)=O)C(=O)N[C@@H](Cc1ccc(O)cc1)C(=O)N[C@@H](CCCCN)C(=O)N[C@@H](CCCCN)C(=O)N[C@@H](Cc1ccc(O)cc1)C(=O)N[C@@H](CCCNC(=N)N)C(=O)N[C@H](C(=O)N[C@@H](Cc1c[nH]c2ccccc12)C(=O)N[C@@H](Cc1ccc(O)cc1)C(=O)N[C@@H](CCCNC(=N)N)C(=O)N[C@@H](CCCCN)C(=O)N[C@@H](C)C(=O)N[C@@H](Cc1c[nH]c2ccccc12)C(=O)N[C@@H](CCCCN)C(=O)N[C@H](C(=O)N[C@@H](CC(C)C)C(=O)NCC(=O)N[C@@H](CCCCN)C(=O)N[C@H](C(N)=O)C(C)C)C(C)C)[C@@H](C)O,37.8%
14,NC(=O)c1c(NC(=O)/C=C/c2cccs2)sc2c1CCC(=O)C2,11.2%
15,NS(=O)(=O)OCC1OC(n2cnc3cncnc32)C(O)C1O (stereo not given),2.84% [0.1 µM] (active) and 3.32% [0.1 µM] (active)
16,CN1Cn2c(ccc2C(F)(F)F)C(=O)CS1(=O)=O,109%
17,NC(N)=NC(N)=NCCCc1ccco1,110%
18,COc1cc(/C=C2\CCC/C(=C\c3cc(CN4CCCC4)c(O)c(OC)c3)C2=O)cc(CN2CCCC2)c1O,8% (active)
19,CC(C)(C)c1cc(C(C)(C)c2ccccc2)cc(Cc2cc(C(C)(C)c3ccccc3)cc(C(C)(C)C)c2O)c1O,-21.9% (active)

# Same assay, conditions: 30 µM
row,Compound,growth
1,CN(C)CCNc1ncc(F)c(-c2cnc3cc(-c4cnn(C)c4)ccn23)n1,5.34% (active)

# Source: PubChem BioAssay (NCI)
